Our source for the binding signal values is PMC7862700, “An all-to-all approach to the identification of sequence-specific readers for epigenetic DNA modifications on cytosine”.

What all share (test): DAPPL (digital affinity profiling via proximity ligation, sequencing); 10 mM Tris-HCl pH 7.5, 50 mM NaCl, 1 mM DTT, 4% glycerol, room temperature, 30 min; GST-TFs on glutathione beads, 16-mer random dsDNA library, 0.1% formaldehyde crosslink after washing; high values mean tight binding
Conditions in all cases: protein: recombinant; tags: N-terminal GST; dsDNA, one strand shown

The target of assay [1] is T1, ELK4 (Homo sapiens, UniProt P28324-2 1-405).
T1 sequence: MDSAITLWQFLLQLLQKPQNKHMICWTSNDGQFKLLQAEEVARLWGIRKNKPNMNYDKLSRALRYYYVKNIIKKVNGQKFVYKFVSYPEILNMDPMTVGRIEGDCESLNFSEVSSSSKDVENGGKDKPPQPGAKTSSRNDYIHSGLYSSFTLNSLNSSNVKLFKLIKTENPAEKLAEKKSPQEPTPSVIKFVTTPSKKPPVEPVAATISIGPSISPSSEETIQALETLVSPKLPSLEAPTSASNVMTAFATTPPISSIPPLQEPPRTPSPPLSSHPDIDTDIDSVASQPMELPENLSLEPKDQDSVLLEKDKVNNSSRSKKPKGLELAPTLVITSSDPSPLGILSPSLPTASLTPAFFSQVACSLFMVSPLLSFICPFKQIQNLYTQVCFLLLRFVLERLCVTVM
In short, it runs like this:
(§1)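 GST fusions of human transcription factors were expressed in yeast and captured with glutathione beads. Once given DNA barcodes and pooled alongside a tag-only sample, they were incubated for 30 min at room temperature with 200 nmole of a random double-stranded 16-mer DNA library in Tris/NaCl/DTT/glycerol buffer, then washed, crosslinked (0.1% formaldehyde), proximity-ligated, PCR-amplified and sequenced on an Illumina NextSeq500. The binding signal of each hexamer is its read frequency for a factor divided by its frequency for the tag-only sample.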

Assay [2] deals with T2, ETV2 (Homo sapiens, UniProt O00321 1-342).
T2 sequence: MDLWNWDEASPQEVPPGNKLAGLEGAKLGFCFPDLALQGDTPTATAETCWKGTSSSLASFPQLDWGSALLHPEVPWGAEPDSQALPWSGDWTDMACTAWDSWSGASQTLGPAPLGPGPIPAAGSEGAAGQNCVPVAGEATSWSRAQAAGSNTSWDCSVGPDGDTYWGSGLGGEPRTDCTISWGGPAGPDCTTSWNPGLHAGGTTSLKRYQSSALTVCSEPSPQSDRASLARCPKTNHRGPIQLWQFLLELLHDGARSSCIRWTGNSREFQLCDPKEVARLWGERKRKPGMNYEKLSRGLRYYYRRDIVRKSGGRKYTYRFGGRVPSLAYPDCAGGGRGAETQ
In short, it runs like this: as §1

In assay [3] the target is T3, ELF3 (Homo sapiens, UniProt P78545 1-371).
T3 sequence: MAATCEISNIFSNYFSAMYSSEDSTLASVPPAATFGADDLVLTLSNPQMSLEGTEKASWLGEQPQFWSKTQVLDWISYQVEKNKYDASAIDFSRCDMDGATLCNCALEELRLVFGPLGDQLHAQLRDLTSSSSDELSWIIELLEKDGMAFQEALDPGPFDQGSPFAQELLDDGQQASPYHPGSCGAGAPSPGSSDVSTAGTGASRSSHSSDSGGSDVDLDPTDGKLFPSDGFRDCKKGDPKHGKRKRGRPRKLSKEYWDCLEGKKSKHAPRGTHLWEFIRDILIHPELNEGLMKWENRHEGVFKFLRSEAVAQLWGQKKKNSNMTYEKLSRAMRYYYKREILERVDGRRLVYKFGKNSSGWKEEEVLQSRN
In short, it runs like this:
as §1

Assay [4] has as its target ETV1 (Homo sapiens, UniProt P50549 1-477). In outline:
as §1

The target of assay [5] is T4, ERF (Homo sapiens, UniProt P50548 1-548).
T4 sequence: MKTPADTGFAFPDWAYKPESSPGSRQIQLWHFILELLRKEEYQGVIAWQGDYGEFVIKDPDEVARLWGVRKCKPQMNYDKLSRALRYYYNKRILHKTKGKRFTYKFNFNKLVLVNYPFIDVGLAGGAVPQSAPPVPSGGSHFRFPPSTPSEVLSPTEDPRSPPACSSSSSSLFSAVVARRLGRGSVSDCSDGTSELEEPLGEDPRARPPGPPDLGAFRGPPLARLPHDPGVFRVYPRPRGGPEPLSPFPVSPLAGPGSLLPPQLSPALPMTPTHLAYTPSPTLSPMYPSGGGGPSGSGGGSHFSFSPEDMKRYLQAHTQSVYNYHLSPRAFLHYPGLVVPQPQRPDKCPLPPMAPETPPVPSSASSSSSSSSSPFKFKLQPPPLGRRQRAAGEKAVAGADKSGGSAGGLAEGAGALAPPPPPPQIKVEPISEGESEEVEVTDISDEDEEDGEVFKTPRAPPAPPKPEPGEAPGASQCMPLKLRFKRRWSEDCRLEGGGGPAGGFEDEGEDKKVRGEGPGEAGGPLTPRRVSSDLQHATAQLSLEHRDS
In short, it runs like this:
as §1

In assay [6] the target is T5, ETV3L (Homo sapiens, UniProt Q6ZN32 1-361).
T5 sequence: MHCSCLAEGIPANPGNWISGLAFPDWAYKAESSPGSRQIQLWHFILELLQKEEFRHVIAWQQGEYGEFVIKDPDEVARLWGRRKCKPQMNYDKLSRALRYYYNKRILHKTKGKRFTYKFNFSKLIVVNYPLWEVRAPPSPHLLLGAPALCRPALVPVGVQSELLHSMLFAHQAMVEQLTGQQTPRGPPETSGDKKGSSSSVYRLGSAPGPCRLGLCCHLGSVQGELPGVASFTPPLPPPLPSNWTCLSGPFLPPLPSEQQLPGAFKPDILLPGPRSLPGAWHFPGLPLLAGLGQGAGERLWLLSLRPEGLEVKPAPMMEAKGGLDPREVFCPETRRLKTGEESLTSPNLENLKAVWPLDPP
In short, it runs like this:
as §1

The target in assay [7] is T6, ETS2 (Homo sapiens, UniProt P15036 1-469).
T6 sequence: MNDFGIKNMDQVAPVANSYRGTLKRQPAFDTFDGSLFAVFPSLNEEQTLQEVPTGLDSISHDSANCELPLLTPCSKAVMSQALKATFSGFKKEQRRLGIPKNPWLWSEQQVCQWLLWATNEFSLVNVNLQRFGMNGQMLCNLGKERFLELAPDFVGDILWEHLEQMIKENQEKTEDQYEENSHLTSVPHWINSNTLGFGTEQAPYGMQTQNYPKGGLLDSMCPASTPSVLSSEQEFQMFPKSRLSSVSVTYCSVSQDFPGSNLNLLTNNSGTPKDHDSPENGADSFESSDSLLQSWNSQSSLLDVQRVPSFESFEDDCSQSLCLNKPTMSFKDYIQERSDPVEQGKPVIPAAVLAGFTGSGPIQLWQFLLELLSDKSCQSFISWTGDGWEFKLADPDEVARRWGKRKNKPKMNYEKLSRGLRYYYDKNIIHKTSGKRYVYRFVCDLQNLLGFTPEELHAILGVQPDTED
In outline:
as §1

In assay [8] the target is T7, ETV7 (Homo sapiens, UniProt Q9Y603 1-341).
T7 sequence: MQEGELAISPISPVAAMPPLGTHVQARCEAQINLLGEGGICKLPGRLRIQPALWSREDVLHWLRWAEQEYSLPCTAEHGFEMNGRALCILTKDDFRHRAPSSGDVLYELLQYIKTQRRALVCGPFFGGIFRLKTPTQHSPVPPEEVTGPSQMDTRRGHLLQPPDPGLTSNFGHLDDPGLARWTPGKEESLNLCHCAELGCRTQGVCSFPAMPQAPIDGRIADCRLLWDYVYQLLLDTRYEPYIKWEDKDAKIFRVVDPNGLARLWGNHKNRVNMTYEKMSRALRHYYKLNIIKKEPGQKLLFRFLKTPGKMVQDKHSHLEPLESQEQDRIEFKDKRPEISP
In outline: as §1

Assay [9] has as its target T8, ETV3 (Homo sapiens, UniProt P41162-2 1-143).
T8 sequence: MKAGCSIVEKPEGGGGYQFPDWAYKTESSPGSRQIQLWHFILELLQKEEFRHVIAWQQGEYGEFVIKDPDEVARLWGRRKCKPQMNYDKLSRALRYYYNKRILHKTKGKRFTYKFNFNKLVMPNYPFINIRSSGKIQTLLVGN
In outline:
as §1

Assay [10] deals with ETV6 (Homo sapiens, UniProt P41212 1-452). In outline: as §1
Chain of ETV6 (P41212 whole entry): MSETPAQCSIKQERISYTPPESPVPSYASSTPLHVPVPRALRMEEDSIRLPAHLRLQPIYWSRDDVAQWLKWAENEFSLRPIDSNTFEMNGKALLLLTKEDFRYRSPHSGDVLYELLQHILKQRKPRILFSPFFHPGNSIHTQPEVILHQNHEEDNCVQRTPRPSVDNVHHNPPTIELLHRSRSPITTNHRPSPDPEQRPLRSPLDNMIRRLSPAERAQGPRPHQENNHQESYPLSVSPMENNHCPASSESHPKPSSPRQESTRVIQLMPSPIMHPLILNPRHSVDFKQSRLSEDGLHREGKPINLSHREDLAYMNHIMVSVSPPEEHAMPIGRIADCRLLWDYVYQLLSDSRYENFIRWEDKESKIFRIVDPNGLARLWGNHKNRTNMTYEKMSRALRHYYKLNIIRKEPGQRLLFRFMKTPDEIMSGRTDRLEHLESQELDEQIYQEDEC

Chain of ETV1 (P50549 whole entry): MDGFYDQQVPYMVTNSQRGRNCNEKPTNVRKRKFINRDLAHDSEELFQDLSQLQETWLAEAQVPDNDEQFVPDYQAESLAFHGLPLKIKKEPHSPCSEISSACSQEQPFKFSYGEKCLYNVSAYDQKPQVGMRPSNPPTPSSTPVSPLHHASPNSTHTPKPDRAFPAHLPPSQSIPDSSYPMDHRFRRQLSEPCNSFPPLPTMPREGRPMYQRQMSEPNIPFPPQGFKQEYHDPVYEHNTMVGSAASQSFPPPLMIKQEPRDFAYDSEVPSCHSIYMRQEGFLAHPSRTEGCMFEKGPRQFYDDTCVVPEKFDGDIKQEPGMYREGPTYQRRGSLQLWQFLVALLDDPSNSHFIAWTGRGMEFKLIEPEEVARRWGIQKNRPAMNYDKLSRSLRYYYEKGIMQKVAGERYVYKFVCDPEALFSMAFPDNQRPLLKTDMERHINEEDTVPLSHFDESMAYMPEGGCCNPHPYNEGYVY

Regarding GTACCC, the binding signal is 1.17 fold enrichment (6-mer frequency, TF over GST control) in assay [1]; 1.11 fold enrichment (6-mer frequency, TF over GST control) in assay [2]; 1.17 fold enrichment (6-mer frequency, TF over GST control) in assay [3]; 1.11 fold enrichment (6-mer frequency, TF over GST control) in assay [4]; 1.13 fold enrichment (6-mer frequency, TF over GST control) in assay [5]; 1.16 fold enrichment (6-mer frequency, TF over GST control) in [6]. For the same sequence, the binding signal is 1.12 fold enrichment (6-mer frequency, TF over GST control) in assay [7]; 1.06 fold enrichment (6-mer frequency, TF over GST control) in assay [8]; 1.06 fold enrichment (6-mer frequency, TF over GST control) in assay [9]; 1.13 fold enrichment (6-mer frequency, TF over GST control) in assay [10].
